Unmarked numbers belong to inactive results. Inconclusive results are not listed. Where a call stands in place of a potency, no number is given. Active and inactive are the calls of the source. Unless noted, calls come from the whole dose curve; as a rule, active = well fitted curve in the direction sought with a large enough effect; inconclusive = small, poorly fitted or top-dose-only effect, or another doubt; inactive = no such curve, though single readings can be large; an effect the other way counts as inactive or inconclusive.
Experiments:
[1] = system: Zika virus NS2B-NS3 protease; experiment: Primary screen GU AMC qHTS for Zika virus inhibitors (AID 1347154); note: nearly all actives have a fitted effect of over 70% in size
Procedure, shortened: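 Unlinked Zika NS2B hydrophilic domain–NS3 protease complex at 25 nM in 10 mM Tris-HCl pH 8.0, 0.01% Tween 20, with an AMC peptide substrate. Fluorescence change (340/450 nm) over 15 min at room temperature, normalized to controls, fitted to 4-parameter Hill.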

[2] = AP1 Signaling Pathway (AID 357; active = well fitted curve in either direction with a large enough effect, not every such curve was filed as active;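 note: ME-180 reporter cells stimulated with EGF at its EC50 level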)
Procedure, shortened: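 Read-out was the 460nm/530nm emission ratio (excitation 405nm) after CCF4 loading for 2.5 hours at room temperature. Cells carried an AP-1-driven beta-lactamase reporter, were stimulated with EC50 EGF plus compound for 5 hours, and AC50 values came from titrations.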

[3] = target: Cytochrome P450 1A2 (Homo sapiens) (UniProt P05177); experiment: p450-cyp1a2 (AID 410; calls by dose curve; note: potency is the fitted concentration of half-maximal effect)
Procedure, shortened: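 20nM CYP1A2 with 100uM Luciferin-ME (at Km) in 100mM KPO4; compound preincubated 10 min, NADPH regeneration added, 60 min at room temperature. Luciferin quantified by luminescence after detection reagent; normalized to 57 uM furafylline.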

[4] = NFAT Signaling Pathway (AID 444; active = well fitted curve in either direction with a large enough effect, not every such curve was filed as active;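 note: carbachol stimulus at about its EC50 of 1 µM final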); settings: Jurkat NFAT-bla M1, carbachol, beta-lactamase ratio, 5 h; at 38 µM (top of the series)
Procedure, shortened: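 Jurkat cells with NFAT-driven β-lactamase reporter and co-expressed M1 receptor, stimulated with carbachol (final 1 uM, ~EC50), compound titration, 5 h at 37 °C. CCF4 loaded 1 h at RT; 460/530 nm ratio gave %activity and AC50.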

[5] = Stat Signaling Pathway (AID 446; active = well fitted curve in either direction with a large enough effect, not every such curve was filed as active;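 note: ME-180 cervical cancer cells given 40 pM IL-6 alongside compound; SIE-controlled beta-lactamase reporter measured as 460/530 nm FRET emission ratio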)
Procedure, shortened: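 IL-6/STAT signaling read in ME-180 cells via an SIE beta-lactamase reporter. Stimulus was 40 pM IL-6 (its AC50) for 5 hrs, so both activation and inhibition register.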

[6] = target: Glucocorticoid receptor (Homo sapiens) (UniProt P04150); experiment: GR-GFP Redistribution (AID 450;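 active = compounds whose dose series gives a full or clear partial fitted curve of increased nuclear translocation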; note: potency is the fitted concentration of half-maximal effect); settings: U2OS GR-GFP nuclear translocation, laser cytometry, 2 h
[7] = target: Glucocorticoid receptor (Homo sapiens) (UniProt P04150); experiment: GR-EFC Redistribution (AID 451; calls by dose curve; note: potency is the fitted concentration of half-maximal effect); settings: CHO-K1 GR-EFC translocation, beta-gal luminescence, 2 h
Procedure, shortened: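 CHO-K1 cells expressing nuclear EA and GR-ED fragments of b-gal; compounds titrated up to 46 uM final, 2 h at 37 C. GR nuclear translocation read as complemented b-gal luminescence after 1 h RT detection.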

[8] = target: Mitogen-activated protein kinase 10 (Mus musculus) (UniProt Q61831); experiment: JNK3 AlphaScreen Assay (AID 530; active = well fitted curve in either direction with a large enough effect, not every such curve was filed as active;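 note: kinase came from lysate of stimulated human HepG2 cells; signal reports phosphorylation of biotinylated GST-cJun 1-79 at Ser73 with 10 µM ATP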)
Procedure, shortened: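 Pre-activated (IL-1β/TNFα) JNK3 in HepG2 lysates phosphorylates biotin-GST-cJun(1-79), 10 uM ATP; anti-phospho-cJun(Ser73) AlphaScreen read at room temperature, pH 7.6 Tris buffer. Compounds pre-incubated 15 min as titrations.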

[9] = target: 3',5'-cyclic-AMP phosphodiesterase 4B (Homo sapiens) (UniProt Q07343); experiment: qHTS Assay for Inhibitors of PDE-IV (AID 607; active = well fitted activation curve with a large enough effect in the main read-out, with a control signal flat, not every such curve was filed as active)
Procedure, shortened: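 Live HEK293 cells with a modified cyclic nucleotide-gated (CNG) channel report intracellular cAMP via membrane-potential dye fluorescence (ex 535/em 590 nm). Endogenous PDE-IV was targeted. Compounds were tested at up to 22.9 uM final; RO 20-1724 100 uM served as control.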

[10] = target: Guanine nucleotide-binding protein G(i) subunit alpha-1 (Homo sapiens) (UniProt P63096); experiment: qHTS Assay for Inhibitors of RGS12 GoLoco Motif Activity (Green Fluorophore) (AID 879);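 note: negative values mean loss of peptide binding seen as reduced polarization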
Procedure, shortened: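 Fluorescence polarization assay: 50 nM Gαi1 with 10 nM FITC-labeled RGS12 GoLoco peptide in 10 mM Tris pH 7.5, 150 mM NaCl, 0.1 mM GDP, 0.05% NP40, 10 min at room temperature with compound.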

[11] = target: Muscarinic acetylcholine receptor M1 (Rattus norvegicus) (UniProt P08482); experiment: qHTS Assay for Antagonists of Acetylcholine Muscarinic M1 Receptor: Kinetic Measurement of Intracellular Calcium Response (AID 943); note: nearly all actives have a fitted effect of over 75% in size
Procedure, shortened: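 CHO cells expressing rat M1 receptor, Fluo-4 loaded, preincubated 10 min with compound, then stimulated with EC80 carbachol (100 nM final). Kinetic calcium fluorescence over 4 min; response taken as peak over basal signal.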

[12] = target: Muscarinic acetylcholine receptor M1 (Rattus norvegicus) (UniProt P08482); experiment: qHTS Assay for Antagonists of Acetylcholine Muscarinic M1 Receptor: Measurement of IP-One Response (AID 944); note: nearly all actives have a fitted effect of over 75% in size
Procedure, shortened: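 CHO cells stably expressing rat M1, pretreated 10 min with compound, then stimulated 30 min with carbachol at EC80 (200 nM) in LiCl-containing buffer pH 7.4; IP1 accumulation read by HTRF competition (665/620 nm).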

[13] = target: Pyruvate kinase (Leishmania mexicana) (UniProt Q27686); experiment: qHTS Validation Assay for Inhibitors of Leishmania Mexicana Pyruvate Kinase (AID 945)
Procedure, shortened: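 Eight-point qHTS titrations; enzyme 0.2 nM LmPYK (E451W mutant); substrates 0.5 mM PEP, 0.1 mM ADP; 7 mM MgCl2; 1 h room temperature; PKLight luminescence normalized to neutral control.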

[14] = target: Pyruvate kinase PKM (Homo sapiens) (UniProt P14618); experiment: qHTS Assay for Activators of Human Muscle Pyruvate Kinase (AID 954; active = well fitted curve in the direction sought with a large enough effect, not every such curve was filed as active)
Procedure, shortened: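 Enzyme was run at intermediate activity so both inhibitors and activators could be detected. ATP formed from ADP and PEP by 0.1 nM human PKM2 during a 1 h room-temperature incubation was quantified by coupled luciferase luminescence.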

[15] = target: Alpha-galactosidase (Coffea arabica) (UniProt Q42656); experiment: Counterscreen for Glucocerebrosidase Inhibitors: qHTS Assay for Coffee Bean alpha-Galactosidase at pH 4.5 (AID 957)
Procedure, shortened: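 Coffee bean enzyme (2 nM) with 80 uM 4-methylumbelliferyl alpha-D-galactopyranoside in 50 mM citric acid, 0.005% Tween-20, pH 4.5, 20 min at room temperature; compounds 0.7 nM–77 uM. Stopped at pH 10, fluorescence 365/440 nm; AC50 from Hill fits.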

[16] = target: Alpha-galactosidase A (Homo sapiens) (UniProt P06280); experiment: Counterscreen for Glucocerebrosidase Inhibitors: qHTS Assay for Human alpha-Galactosidase at pH 4.5 (AID 992)
Procedure, shortened: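 Read-out is 4-methylumbelliferone fluorescence (365 nm excitation, 440 nm emission) after a pH 10 NaOH/glycine stop. Reactions held 2 nM enzyme and 80 uM substrate at pH 4.5 for 20 min at room temperature.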

[17] = target: alpha-glucosidase (Oryza sativa, rice) (UniProt Q653V4); experiment: Counterscreen for Glucocerebrosidase Inhibitors: qHTS Assay for Rice alpha-Glucosidase at pH 5.0 (AID 997)
Procedure, shortened: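 Rice alpha-glucosidase (4 nM final) with 400 uM 4-methylumbelliferyl-alpha-D-glucopyranoside in citrate buffer pH 5.0, 20 min at room temperature, stopped at pH 10; fluorescence 365/440 nm, compounds 0.7 nM–77 uM, AC50 from Hill fits.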

[18] = target: Alpha-galactosidase (Coffea arabica) (UniProt Q42656); experiment: Counterscreen for Glucocerebrosidase Inhibitors: qHTS Assay for Coffee Bean alpha-Galactosidase at pH 5.9 (AID 998)
Procedure, shortened: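 Green coffee bean enzyme (2 nM) with 4-methylumbelliferyl alpha-D-galactopyranoside (80 uM) in 50 mM citric acid, 0.005% Tween-20, pH 5.9, 20 min at room temperature; compounds 0.7 nM–77 uM. Stopped at pH 10, fluorescence Ex365/Em440; Hill-fit AC50.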

[19] = target: DNA dC->dU-editing enzyme APOBEC-3G (Homo sapiens) (UniProt Q9HC16); experiment: qHTS for inhibitors of Vif-A3G interactions: Validation (AID 588379)
Procedure, shortened: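 HeLa cells stably expressing Vif and A3G-eYFP, 700 cells/well, incubated overnight at 37 deg C, then exposed to compound overnight at 37 deg C. Inhibition of Vif-mediated degradation read as increased yellow fluorescence (Ex 488/Em 500-530) by laser-scanning cytometry.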

Furin (Homo sapiens) = Furin (Homo sapiens) (UniProt P09958); experiment: Furin counterscreen qHTS for Zika virus inhibitors (AID 1347149);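 note: purified recombinant full-length human furin enzyme at 5 nM; fluorescence gain from furin cutting a BOC-RVRR-AMC peptide substrate over 15 min; top concentration of the series differs between compounds; nearly all actives have a fitted effect of over 70% in size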
Procedure, shortened: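 Fluorogenic cleavage of BOC-RVRR-AMC (2 microM final, Km ~15 µM) was monitored (ex 340, em 450 nm) at 37C after 15 min RT preincubation of 5 nM furin with compounds in HEPES pH 7.0 buffer with CaCl2 and Triton X-100. Percent inhibition was fitted to a 4-parameter Hill curve.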

[20] = system: Zika virus NS2B-NS3 protease (linked construct); experiment: Confirmatory screen NINDS AMC qHTS for Zika virus inhibitors (AID 1347152);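 note: AMC fluorescence gain from cleaved Bz-Nle-KRR-AMC substrate over 15 min; top concentration of the series differs between compounds; nearly all actives have a fitted effect of over 70% in size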
Procedure, shortened: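 Concentration-response confirmation used the NINDS linked protease (NS2B hydrophilic domain joined to NS3 protease domain), 1 nM, with a 15-min compound preincubation. Substrate, Nle-KRR-AMC at 10 microM, was read by UV fluorescence before and after 15 min.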

[21] = system: Zika virus NS2B-NS3 protease (unlinked complex); experiment: Confirmatory screen GU AMC qHTS for Zika virus inhibitors (AID 1347153); note: nearly all actives have a fitted effect of over 70% in size
Procedure, shortened: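 Unlinked enzyme 25 nM, Tris pH 8.0/0.01% Tween 20; cpd 15 min RT, dark; + AMC substrate 10 µM (Km 18.3 µM); 340/450 nm read at t0 and 15 min; % inhibition → 4-param fit.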

[22] = Confirmatory screen NINDS Rhodamine qHTS for Zika virus inhibitors (AID 1347161); note: nearly all actives have a fitted effect of over 60% in size; note: potency is the fitted concentration of half-maximal effect;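 for activity change, negative = inhibition: purified Zika NS2B-NS3 protease with linked NS2B cofactor domain and Rhodamine110 peptide substrate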
Procedure, shortened: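 qHTS dose-response: 25 nM linked protease, pH 8.0 Tris/Tween buffer, cpd titration, 15 min RT preinc, 1.5 microM Rhod110 peptide, 15 min reaction (~15% conversion), Ex480/Em540; 4-parameter Hill fit.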

[23] = Vero cells viability qHTS for Zika virus inhibitors (AID 1347167)
Procedure, shortened: (§1)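 Cells seeded at 2.5 x 10^5 cells/mL in DMEM with 4% FBS and attached overnight at 37 degrees C, then exposed to compound for 24 to 48 hours. Viability read as ATP content by CellTiter Glo luminescence.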

[24] = HepG2 cells viability qHTS for Zika virus inhibitors (AID 1347168)
Procedure, shortened: as §1

[25] = Tertiary RLuc qRT-PCR qHTS assay for Zika virus inhibitors (AID 1347169); note: top concentration of the series differs between compounds; nearly all actives have a fitted effect of over 55% in size
Procedure, shortened: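 Inhibition of ZIKV-RLuc replication in Vero cells, read as Renilla luminescence 1-1.5 hrs after live-cell substrate addition, following 48-72 hrs infection at MOI 1-2 in presence of compound.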

[26] = Primary qHTS for small molecule stabilizers of the endoplasmic reticulum resident proteome: Secreted ER Calcium Modulated Protein (SERCaMP) assay (AID 1508630)
Procedure, shortened: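 GLuc-SERCaMP-expressing SH-SY5Y cells, pretreated 16 h with compound, are challenged with thapsigargin to empty ER calcium stores; after 4 h, coelenterazine is added directly to the medium and luminescence is imaged.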

[27] = system: Zika virus NS2B-NS3 protease (linked construct); experiment: 384 well plate NINDS Rhodamine confirmatory qHTS for Zika virus inhibitors (AID 1347164); note: top concentration of the series differs between compounds; nearly all actives have a fitted effect of over 65% in size
Procedure, shortened: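 Cleavage of Ac-LKRR-Rhodamine 110 (10 microM final) by linked protease (final 5, 30 or 60 nM) was followed as fluorescence at 485/538 nm after 25 min, room temperature, dark. Compounds preincubated ~15 min.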

Glucocorticoid receptor (Homo sapiens), sequence (P04150 whole entry, looked up, the tested form may be a part): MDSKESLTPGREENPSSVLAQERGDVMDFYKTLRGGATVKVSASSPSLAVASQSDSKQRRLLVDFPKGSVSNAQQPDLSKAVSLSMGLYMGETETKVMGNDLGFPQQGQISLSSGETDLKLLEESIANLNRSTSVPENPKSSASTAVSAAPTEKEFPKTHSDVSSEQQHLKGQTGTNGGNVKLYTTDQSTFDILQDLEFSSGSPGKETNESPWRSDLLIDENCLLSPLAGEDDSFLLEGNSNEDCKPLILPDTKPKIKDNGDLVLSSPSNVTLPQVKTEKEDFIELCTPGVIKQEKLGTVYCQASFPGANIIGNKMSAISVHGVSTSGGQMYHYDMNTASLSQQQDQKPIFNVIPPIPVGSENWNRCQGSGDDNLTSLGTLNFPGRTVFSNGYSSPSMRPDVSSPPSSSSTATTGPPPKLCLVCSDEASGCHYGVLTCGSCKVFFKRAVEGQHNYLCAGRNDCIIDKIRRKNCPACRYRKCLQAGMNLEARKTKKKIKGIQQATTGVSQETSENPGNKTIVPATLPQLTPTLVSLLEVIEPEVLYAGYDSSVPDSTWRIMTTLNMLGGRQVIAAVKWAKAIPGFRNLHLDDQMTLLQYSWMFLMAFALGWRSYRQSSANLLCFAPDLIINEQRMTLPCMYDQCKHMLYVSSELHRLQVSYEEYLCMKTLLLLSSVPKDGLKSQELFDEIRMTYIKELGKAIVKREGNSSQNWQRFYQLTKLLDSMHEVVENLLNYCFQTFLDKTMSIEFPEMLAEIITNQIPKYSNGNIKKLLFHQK
DNA dC->dU-editing enzyme APOBEC-3G (Homo sapiens), sequence (Q9HC16 whole entry, looked up): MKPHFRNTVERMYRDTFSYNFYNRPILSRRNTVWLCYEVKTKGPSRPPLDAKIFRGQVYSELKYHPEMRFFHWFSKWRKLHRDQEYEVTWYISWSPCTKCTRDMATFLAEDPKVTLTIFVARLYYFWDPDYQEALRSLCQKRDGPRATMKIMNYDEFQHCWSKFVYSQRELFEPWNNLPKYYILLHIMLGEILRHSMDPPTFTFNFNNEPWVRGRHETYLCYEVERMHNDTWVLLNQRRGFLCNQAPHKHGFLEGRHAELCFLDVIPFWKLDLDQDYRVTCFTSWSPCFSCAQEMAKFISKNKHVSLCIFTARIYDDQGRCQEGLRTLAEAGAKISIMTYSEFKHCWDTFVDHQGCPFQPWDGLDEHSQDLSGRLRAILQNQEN
Muscarinic acetylcholine receptor M1 (Rattus norvegicus), sequence (P08482 whole entry, looked up): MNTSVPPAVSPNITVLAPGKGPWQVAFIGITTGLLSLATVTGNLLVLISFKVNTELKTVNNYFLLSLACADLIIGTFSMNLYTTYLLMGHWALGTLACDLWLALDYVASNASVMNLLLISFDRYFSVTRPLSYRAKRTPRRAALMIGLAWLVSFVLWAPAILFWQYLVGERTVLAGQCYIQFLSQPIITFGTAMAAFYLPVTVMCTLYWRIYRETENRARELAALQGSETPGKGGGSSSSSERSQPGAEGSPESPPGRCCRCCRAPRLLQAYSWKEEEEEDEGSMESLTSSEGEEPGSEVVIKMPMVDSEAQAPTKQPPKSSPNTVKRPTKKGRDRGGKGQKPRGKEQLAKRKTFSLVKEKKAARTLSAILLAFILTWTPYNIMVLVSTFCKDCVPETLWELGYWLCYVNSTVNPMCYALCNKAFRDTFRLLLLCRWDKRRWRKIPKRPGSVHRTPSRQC
Alpha-galactosidase (Coffea arabica), sequence (Q42656 whole entry, looked up): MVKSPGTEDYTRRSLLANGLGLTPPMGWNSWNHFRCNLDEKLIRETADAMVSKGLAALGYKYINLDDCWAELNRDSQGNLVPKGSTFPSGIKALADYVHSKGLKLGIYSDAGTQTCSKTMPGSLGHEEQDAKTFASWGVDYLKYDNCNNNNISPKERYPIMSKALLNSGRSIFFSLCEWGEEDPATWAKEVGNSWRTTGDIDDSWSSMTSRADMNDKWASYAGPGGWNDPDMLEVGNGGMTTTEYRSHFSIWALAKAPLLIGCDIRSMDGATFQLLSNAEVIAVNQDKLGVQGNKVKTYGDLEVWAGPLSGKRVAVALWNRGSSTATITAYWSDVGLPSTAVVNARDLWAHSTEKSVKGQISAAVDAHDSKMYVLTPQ
Cytochrome P450 1A2 (Homo sapiens), sequence (P05177 whole entry, looked up): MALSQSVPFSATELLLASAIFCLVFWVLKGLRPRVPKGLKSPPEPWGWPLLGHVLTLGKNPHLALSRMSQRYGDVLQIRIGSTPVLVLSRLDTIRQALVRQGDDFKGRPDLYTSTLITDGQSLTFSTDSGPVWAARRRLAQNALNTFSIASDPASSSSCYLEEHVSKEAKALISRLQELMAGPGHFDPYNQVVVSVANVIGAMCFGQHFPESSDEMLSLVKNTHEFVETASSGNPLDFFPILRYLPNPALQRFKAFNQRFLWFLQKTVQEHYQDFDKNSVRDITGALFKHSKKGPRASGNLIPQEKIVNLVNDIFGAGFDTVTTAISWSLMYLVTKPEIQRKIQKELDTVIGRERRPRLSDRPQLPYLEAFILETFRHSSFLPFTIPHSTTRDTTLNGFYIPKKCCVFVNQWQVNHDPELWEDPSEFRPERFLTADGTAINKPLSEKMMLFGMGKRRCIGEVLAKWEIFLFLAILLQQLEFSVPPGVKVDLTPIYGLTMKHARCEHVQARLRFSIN
Furin (Homo sapiens), sequence (P09958 whole entry, looked up): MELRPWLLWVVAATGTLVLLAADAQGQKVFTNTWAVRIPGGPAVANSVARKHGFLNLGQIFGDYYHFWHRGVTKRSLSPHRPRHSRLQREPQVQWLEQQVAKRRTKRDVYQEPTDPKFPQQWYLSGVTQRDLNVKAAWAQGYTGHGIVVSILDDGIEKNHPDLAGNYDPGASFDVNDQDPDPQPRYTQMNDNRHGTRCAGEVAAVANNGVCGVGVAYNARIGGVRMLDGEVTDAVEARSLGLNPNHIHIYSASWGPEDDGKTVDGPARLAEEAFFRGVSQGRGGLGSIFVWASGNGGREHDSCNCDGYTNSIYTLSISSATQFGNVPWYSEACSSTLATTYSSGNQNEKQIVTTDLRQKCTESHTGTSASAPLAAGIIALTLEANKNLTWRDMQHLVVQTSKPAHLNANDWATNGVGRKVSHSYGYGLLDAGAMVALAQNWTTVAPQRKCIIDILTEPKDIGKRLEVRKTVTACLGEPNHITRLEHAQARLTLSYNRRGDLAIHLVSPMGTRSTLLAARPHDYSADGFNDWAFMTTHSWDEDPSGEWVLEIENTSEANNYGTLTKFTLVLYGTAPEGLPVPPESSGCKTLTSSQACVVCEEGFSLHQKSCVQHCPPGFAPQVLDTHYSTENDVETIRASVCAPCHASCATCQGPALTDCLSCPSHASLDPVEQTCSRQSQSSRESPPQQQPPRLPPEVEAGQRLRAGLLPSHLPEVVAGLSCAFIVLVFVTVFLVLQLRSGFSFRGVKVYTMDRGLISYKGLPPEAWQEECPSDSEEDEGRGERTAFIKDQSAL
3',5'-cyclic-AMP phosphodiesterase 4B (Homo sapiens), sequence (Q07343 whole entry, looked up): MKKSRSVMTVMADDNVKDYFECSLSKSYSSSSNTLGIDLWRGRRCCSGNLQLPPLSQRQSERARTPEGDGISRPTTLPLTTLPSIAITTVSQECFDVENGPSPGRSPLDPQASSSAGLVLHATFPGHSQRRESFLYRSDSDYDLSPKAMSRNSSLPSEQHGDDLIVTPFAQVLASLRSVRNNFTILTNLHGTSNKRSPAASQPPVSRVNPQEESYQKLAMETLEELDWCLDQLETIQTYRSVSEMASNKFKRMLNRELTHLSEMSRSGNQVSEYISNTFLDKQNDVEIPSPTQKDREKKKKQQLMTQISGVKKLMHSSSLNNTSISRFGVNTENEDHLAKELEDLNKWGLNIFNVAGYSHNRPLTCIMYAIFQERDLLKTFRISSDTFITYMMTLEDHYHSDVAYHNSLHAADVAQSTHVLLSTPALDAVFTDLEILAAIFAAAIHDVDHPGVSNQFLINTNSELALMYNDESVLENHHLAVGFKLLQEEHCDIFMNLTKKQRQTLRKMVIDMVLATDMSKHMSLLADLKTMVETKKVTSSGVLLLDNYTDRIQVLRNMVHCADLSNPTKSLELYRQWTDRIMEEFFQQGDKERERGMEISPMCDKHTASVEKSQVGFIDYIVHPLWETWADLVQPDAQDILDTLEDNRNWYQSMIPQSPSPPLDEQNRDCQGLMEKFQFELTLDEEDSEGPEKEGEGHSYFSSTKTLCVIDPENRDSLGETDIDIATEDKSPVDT
Guanine nucleotide-binding protein G(i) subunit alpha-1 (Homo sapiens), sequence (P63096 whole entry, looked up): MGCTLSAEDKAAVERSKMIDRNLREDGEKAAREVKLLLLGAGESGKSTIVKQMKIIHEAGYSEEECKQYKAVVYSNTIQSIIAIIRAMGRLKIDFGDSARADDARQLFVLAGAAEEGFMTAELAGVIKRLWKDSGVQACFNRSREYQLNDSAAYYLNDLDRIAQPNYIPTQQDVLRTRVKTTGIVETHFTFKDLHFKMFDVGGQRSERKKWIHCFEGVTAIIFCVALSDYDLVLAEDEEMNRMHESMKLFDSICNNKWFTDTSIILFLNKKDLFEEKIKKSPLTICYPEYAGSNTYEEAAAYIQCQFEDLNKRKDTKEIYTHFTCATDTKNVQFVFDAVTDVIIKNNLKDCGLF
Pyruvate kinase PKM (Homo sapiens), sequence (P14618 whole entry, looked up): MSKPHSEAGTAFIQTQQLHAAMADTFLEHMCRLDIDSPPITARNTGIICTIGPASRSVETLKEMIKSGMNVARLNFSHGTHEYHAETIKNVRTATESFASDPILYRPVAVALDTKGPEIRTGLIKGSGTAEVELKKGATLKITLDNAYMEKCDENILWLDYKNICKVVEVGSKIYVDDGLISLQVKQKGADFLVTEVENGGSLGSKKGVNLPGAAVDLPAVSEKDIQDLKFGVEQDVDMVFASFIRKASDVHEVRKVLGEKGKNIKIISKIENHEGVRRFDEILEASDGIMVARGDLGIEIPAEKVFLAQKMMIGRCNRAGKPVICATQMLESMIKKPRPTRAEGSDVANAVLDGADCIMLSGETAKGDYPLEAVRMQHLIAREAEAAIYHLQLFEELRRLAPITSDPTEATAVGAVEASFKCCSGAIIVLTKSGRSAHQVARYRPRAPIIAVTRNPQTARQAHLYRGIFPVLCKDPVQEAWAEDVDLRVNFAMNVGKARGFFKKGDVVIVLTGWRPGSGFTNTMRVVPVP

For `C[C@]12CC[C@H]3[C@@H](C[C@H](F)C4=CC(=O)CC[C@@]43C)[C@@H]1CC[C@@H]2O`, the Potency [1] was “inactive”.

For `CN(C(=O)Cc1ccc(Cl)c(Cl)c1)[C@@H](CN1CCCC1)c1cccc(OCC(=O)O)c1`, the outcome [2] was “inactive”, the Potency [3] was “inactive” and the activity change, negative = inhibition [4] was 9.54%. For the same compound, the outcome [5] was “inactive”, the Potency [6] was > 46 µM and the Potency [7] was > 46 µM. For the same compound, the outcome [8] was “inactive”, the Potency [9] was “inactive” and the outcome [10] was “inactive”. For the same compound, the Potency [11] was “inactive”, the Potency [12] was “inactive” and the outcome [13] was “inactive”. For the same compound, the outcome [14] was “inactive”, the outcome [15] was “inactive” and the outcome [16] was “inactive”. For the same compound, the outcome [17] was “inactive”, the outcome [18] was “inactive” and the Potency [19] was “inactive”. For the same compound, the Potency (Furin (Homo sapiens)) was “inactive”, the Potency [20] was “inactive” and the Potency [21] was “inactive”. For the same compound, the Potency [22] was “inactive”, the Potency [23] was “inactive” and the Potency [24] was “inactive”. The Potency [25] was “inactive” and the Potency [26] was “inactive”.

`CCCCCCCCCCCCCCCC(=O)OC[C@H](COP(=O)([O-])OCC[N+](C)(C)C)OC(C)=O` showed an activity change, negative = inhibition [1] of 9.56% [at 6.83 µM].

In the case of `Ic1cncc(OC[C@@H]2CCN2)c1`, the Potency [3] is reported as 0.398 µM (active), the Potency [6] is reported as > 46 µM and the Potency [7] is reported as > 46 µM. The outcome [8] was “inactive”, the Potency [9] was “inactive” and the Potency [19] was “inactive”. The Potency (Furin (Homo sapiens)) was “inactive”, the Potency [21] was “inactive” and the Potency [22] was 34.9 µM (active). The Potency [27] was “inactive”, the Potency [23] was “inactive” and the Potency [24] was “inactive”. For the same compound, the Potency [25] was “inactive” and the Potency [26] was “inactive”.
